In the OligoGym collection:

Each sequence was assayed against ST8SIA1 (assay: pooled miR-30 sensor sort-seq; sequence = guide strand). Conditions: shRNA.
Also: reference of the scale not given here.

| Sequence | sensor-assay potency score (higher = more potent) |
| --- | --- |
| TAAGTTGAATTGTCAATGGTGA | -0.263 |
| TTTGTTTCCTGAACGCTCTGGC | 0.807 |
| TAGCTGTCACTAACTGACTTTT | -1.28 |
| TTTGCTTCATCTATTTGACGGC | 0.566 |
| TTTGATTGGCACCAACATCTGA | -0.123 |
| TAAGACGTTGTCATAGTAGTGG | 0.604 |
| TTGACAATCAGCAACACTTTTA | -1.09 |
| TTGATTGGCACCAACATCTGAC | -0.0698 |
| TTAGCTGTCACTAACTGACTTT | 0.0924 |
| TGACAGTGTATAATAAACCCTC | -0.586 |
| TTGTCCACAAATGTCTTTCTGG | -0.546 |

What follows are sequences tested against ST8SIA4 in the same assay as above. Conditions: shRNA.

| Sequence | sensor-assay potency score (higher = more potent) |
| --- | --- |
| TTTGATAGGAACTTTGTTGGTC | 0.701 |
| ATTGTGACTGTCAATCTCCTTT | -0.228 |
| TTTCCAACCTTCTACATTGTGC | -0.709 |
| TACATGAGAAGACCTGTGCTGG | -0.695 |
| TTATGTAGCACATTTAATGTTT | -0.574 |
| TTGAAATTAATCATCTCTGTTT | 0.14 |
| TTTAACTACAGAAAATATCGGT | 0.525 |
| TTAACTACAGAAAATATCGGTC | 0.169 |
| TTCTATTTGAATAACAAGGGGA | -0.346 |
| TCTTTTGATAGGAACTTTGTTG | -0.556 |
| TTGACCACTGACACATCTCGTT | 0.237 |

What follows are sequences tested against STAC in the same assay as above. Conditions: shRNA.

| Sequence | sensor-assay potency score (higher = more potent) |
| --- | --- |
| TATGTAAACACGCTGTTGCTGC | -0.123 |
| TTGTAGTCTCTGAACAAAGTTG | -1.06 |
| TCTTGAAAGAAAGTGATCGTTT | -0.172 |
| TTCTTCTTCAGAACTCACGCAG | 0.0195 |
| TTGTACAAGGCAACATAGGTGT | -0.164 |
| TACATTTCTTCTAAGATGCTGT | 0.11 |
| TTTCATGTCTTCGCTGTTGGTT | 0.0863 |
| TTTGTTGTAGTCTCTGAACAAA | -1.36 |
| TTTATAGTCCTACTGCTGCTGC | -0.661 |
| TTGCAGTTTCATGTCTTCGCTG | 0.116 |
| TTCCAAATCTTCATTCTCCTGT | 0.665 |
| TTGTCAGCACTTTTGCTCCGTA | -0.694 |

Each sequence was assayed against STAP2 in the same assay as above. Conditions: shRNA.

| Sequence | sensor-assay potency score (higher = more potent) |
| --- | --- |
| TAGAAAGCTCTCATAGTAGTGT | 0.706 |
| TCTCATAGTAGTGTGAAGGCAG | 0.0304 |
| TTCTTCTGTAGCTCTGCCGTCA | -0.496 |
| TTCTTCTCTAGAAAGCTCTCAT | -0.00657 |
